Experimental data from PubChem BioAssay AID1159580 (chemical genetic matrix, 2015).
Among all 5,500 compounds or so, about 2,000 (36%) were called active. Inconclusive results (about 18%) are left out. No stated cut-off is given here; in the data, active means normalized growth mostly below about 0.91 (no sharp cut-off); inconclusive means no clear call, values can overlap the other calls; inactive means mostly above about 0.92. The list shows a part of the results.

Assay: chemical genetic growth profiling, strain panel (AID 1159580);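 further: tested at 20 µM; growth read once vehicle control cultures reached saturation at 30 °C; 1 = growth at the plate median or of vehicle wells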
Details: growth OD

Measured: normalized growth

CN(C)CC/C=C1/c2ccccc2COc2ccccc21
inactive: S. cerevisiae deletion strains, locus YKL068W, stronger effect = lower value 1.02 | S. cerevisiae deletion strains, locus YKL085W, strain MDH1 (second series), stronger effect = lower value 1 | S. cerevisiae deletion strains, locus YKL085W, strain MDH1, stronger effect = lower value 1 | S. cerevisiae deletion strains, locus YKL160W, strain elf1, stronger effect = lower value 1.01 | S. cerevisiae deletion strains, locus YKL190W, strain CNB1, stronger effect = lower value 1.02 | S. cerevisiae deletion strains, locus YKR001C, strain vps1, stronger effect = lower value 1 | S. cerevisiae deletion strains, locus YKR026C, strain gcn3, stronger effect = lower value 1.03 | S. cerevisiae deletion strains, locus YKR091W, strain srl3, stronger effect = lower value 1.02 | S. cerevisiae deletion strains, locus YLL001W, strain dnm1, stronger effect = lower value 1.01 | S. cerevisiae deletion strains, locus YLL026W, stronger effect = lower value 1.02 | S. cerevisiae deletion strains, locus YLL041C, strain sdh2, stronger effect = lower value 1.03 | S. cerevisiae deletion strains, locus YLR027C, strain aat2, stronger effect = lower value 1.02 | S. cerevisiae deletion strains, locus YLR039C, strain RIC1, stronger effect = lower value 1.15 | S. cerevisiae deletion strains, locus YLR058C, strain SHM2, stronger effect = lower value 1.01 | S. cerevisiae deletion strains, locus YLR102C, strain apc9, stronger effect = lower value 1.01 | S. cerevisiae deletion strains, locus YLR113W, strain HOG1, stronger effect = lower value 1.09 | S. cerevisiae deletion strains, locus YLR221C, strain rsa3, stronger effect = lower value 1.01 | S. cerevisiae deletion strains, locus YLR258W, strain gsy2, stronger effect = lower value 1.02 | S. cerevisiae deletion strains, locus YLR262C, strain YPT6 (second series), stronger effect = lower value 1.09 | S. cerevisiae deletion strains, locus YLR262C, strain YPT6, stronger effect = lower value 1.14 | S. cerevisiae deletion strains, locus YLR268W, strain sec22, stronger effect = lower value 1.02 | S. cerevisiae deletion strains, locus YLR320W, strain mms22, stronger effect = lower value 1.01 | S. cerevisiae deletion strains, locus YLR330W, strain CHS5, stronger effect = lower value 1.01 | S. cerevisiae deletion strains, locus YLR342W, strain FKS1 (second series), stronger effect = lower value 1 | S. cerevisiae deletion strains, locus YLR342W, strain FKS1, stronger effect = lower value 1.01 | S. cerevisiae deletion strains, locus YLR357W, strain rsc2, stronger effect = lower value 1.02 | S. cerevisiae deletion strains, locus YLR370C, strain arc18, stronger effect = lower value 1.02 | S. cerevisiae deletion strains, locus YLR371W, strain rom2, stronger effect = lower value 1.01 | S. cerevisiae deletion strains, locus YLR384C, strain iki3, stronger effect = lower value 1.03 | S. cerevisiae deletion strains, locus YLR418C, strain cdc73, stronger effect = lower value 0.996 | S. cerevisiae deletion strains, locus YML016C, strain PPZ1, stronger effect = lower value 1 | S. cerevisiae deletion strains, locus YML032C, strain rad52, stronger effect = lower value 1.02 | S. cerevisiae deletion strains, locus YML120C, strain ndi1, stronger effect = lower value 1.04 | S. cerevisiae deletion strains, locus YML124C, strain tub3, stronger effect = lower value 1.02 | S. cerevisiae deletion strains, locus YMR058W, strain fet3, stronger effect = lower value 1.01 | S. cerevisiae deletion strains, locus YMR078C, strain ctf18, stronger effect = lower value 1.03 | S. cerevisiae deletion strains, locus YMR125W, strain sto1, stronger effect = lower value 1.02 | S. cerevisiae deletion strains, locus YMR129W, stronger effect = lower value 1.02 | S. cerevisiae deletion strains, locus YMR205C, strain PFK2, stronger effect = lower value 1.04 | S. cerevisiae deletion strains, locus YMR223W, strain ubp8, stronger effect = lower value 1.03 | S. cerevisiae deletion strains, locus YMR231W, strain pep5, stronger effect = lower value 1.03 | S. cerevisiae deletion strains, locus YMR263W, strain SAP30, stronger effect = lower value 1 | S. cerevisiae deletion strains, locus YMR307W, strain GAS1, stronger effect = lower value 1.05 | S. cerevisiae deletion strains, locus YNL067W, strain RPL9B, stronger effect = lower value 1.01 | S. cerevisiae deletion strains, locus YNL071W, strain lat1, stronger effect = lower value 1.02 | S. cerevisiae deletion strains, locus YNL128W, strain TEP1, stronger effect = lower value 1.01 | S. cerevisiae deletion strains, locus YNL153C, strain GIM3, stronger effect = lower value 0.997 | S. cerevisiae deletion strains, locus YNL183C, strain NPR1, stronger effect = lower value 0.989 | S. cerevisiae deletion strains, locus YNL209W, strain ssb2, stronger effect = lower value 0.985 | S. cerevisiae deletion strains, locus YNL233W, strain BNI4, stronger effect = lower value 1.01 | S. cerevisiae deletion strains, locus YNL248C, strain rpa49, stronger effect = lower value 1.01 | S. cerevisiae deletion strains, locus YNL250W, strain rad50, stronger effect = lower value 1.04 | S. cerevisiae deletion strains, locus YNL271C, strain bni1, stronger effect = lower value 1.01 | S. cerevisiae deletion strains, locus YNL298W, strain CLA4, stronger effect = lower value 1.02 | S. cerevisiae deletion strains, locus YNL307C, strain MCK1, stronger effect = lower value 1.03 | S. cerevisiae deletion strains, locus YNL322C, strain KRE1 (second series), stronger effect = lower value 1.02 | S. cerevisiae deletion strains, locus YNL322C, strain KRE1, stronger effect = lower value 1.02 | S. cerevisiae deletion strains, locus YNR049C, strain mso1, stronger effect = lower value 1.02 | S. cerevisiae deletion strains, locus YNR052C, strain pop2, stronger effect = lower value 1.02 | S. cerevisiae deletion strains, locus YOL006C, strain TOP1, stronger effect = lower value 0.974 | S. cerevisiae deletion strains, locus YOL012C, strain htz1 1.18 | S. cerevisiae deletion strains, locus YOL147C, strain pex11, stronger effect = lower value 1.01 | S. cerevisiae deletion strains, locus YOR001W, strain rrp6, stronger effect = lower value 1.02 | S. cerevisiae deletion strains, locus YOR061W, strain CKA2, stronger effect = lower value 1 | S. cerevisiae deletion strains, locus YOR069W, strain VPS5, stronger effect = lower value 1.01 | S. cerevisiae deletion strains, locus YOR070C, strain gyp1, stronger effect = lower value 1.02 | S. cerevisiae deletion strains, locus YOR080W, strain dia2, stronger effect = lower value 1.03 | S. cerevisiae deletion strains, locus YOR083W, strain WHI5, stronger effect = lower value 0.99 | S. cerevisiae deletion strains, locus YOR106W, strain vam3, stronger effect = lower value 1.02 | S. cerevisiae deletion strains, locus YOR136W, strain idh2, stronger effect = lower value 1.03 | S. cerevisiae deletion strains, locus YOR144C, strain elg1, stronger effect = lower value 1.01 | S. cerevisiae deletion strains, locus YOR184W, strain ser1, stronger effect = lower value 1.05 | S. cerevisiae deletion strains, locus YOR231W, strain MKK1, stronger effect = lower value 1.07 | S. cerevisiae deletion strains, locus YOR265W, strain rbl2, stronger effect = lower value 1.03 | S. cerevisiae deletion strains, locus YOR270C, strain vph1, stronger effect = lower value 1.02 | S. cerevisiae deletion strains, locus YOR290C, strain snf2, stronger effect = lower value 1.01 | S. cerevisiae deletion strains, locus YOR316C, strain cot1, stronger effect = lower value 1.01 | S. cerevisiae deletion strains, locus YPL051W, strain arl3, stronger effect = lower value 1.01 | S. cerevisiae deletion strains, locus YPL055C, strain LGE1, stronger effect = lower value 0.981 | S. cerevisiae deletion strains, locus YPL078C, strain atp4, stronger effect = lower value 1.02 | S. cerevisiae deletion strains, locus YPL106C, strain sse1, stronger effect = lower value 1.02 | S. cerevisiae deletion strains, locus YPL240C, strain hsp82, stronger effect = lower value 1.02 | S. cerevisiae deletion strains, locus YPL241C, strain CIN2, stronger effect = lower value 1.01 | S. cerevisiae deletion strains, locus YPL256C, strain CLN2, stronger effect = lower value 1.04 | S. cerevisiae deletion strains, locus YPR119W, strain clb2, stronger effect = lower value 1.01 | S. cerevisiae deletion strains, locus YPR141C, strain kar3, stronger effect = lower value 1.01 | S. cerevisiae deletion strains, locus YPR163C, strain tif3, stronger effect = lower value 1.01 | S. cerevisiae deletion strains, locus YPR167C, strain met16, stronger effect = lower value 1.02 | S. cerevisiae deletion strains, strain wtn01, stronger effect = lower value 1.03 | S. cerevisiae strains, strain wild type, stronger effect = lower value 1.01
